Measured values reported in PubChem BioAssay.
Activity calls are given as the source filed them.

Columns and labels:
[1] = small molecules captured by biotinylated probe aFSTL3 – biochemical, small-molecule microarray, fluorescence 635/667, stem cell growth factor project, primary screen (AID 1064); details: higher = more signal;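 further: measures binding of the biotinylated anti-FSTL3 antibody to printed compounds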
[2] = binders from COS7 lysate, DM2A8 probe, primary screen, torsin A project, cell lysate, small-molecule microarray, fluorescence 635/667 (AID 1065); details: higher = more signal, COS7 lysate expressing mutant human TOR1A
[3] = small molecules captured by biotinylated probe aFGF2 – biochemical, small-molecule microarray, fluorescence 635/667, stem cell growth factor project, primary screen (AID 1067); details: higher = more signal;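 further: measures binding of biotinylated aFGF2 protein to printed compounds on slides; z-score merges feature fluorescence and signal-to-noise across triplicate slides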
[4] = small molecules captured by biotinylated probe aFGF10 – biochemical, small-molecule microarray, fluorescence 635/667, stem cell growth factor project, primary screen (AID 1071); details: higher = more signal;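 further: score merges 667 nm spot intensity and signal to noise from triplicate slides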
[5] = molecular target: Neurogenic locus notch homolog protein 2 (Homo sapiens) (UniProt Q04721); assay: small molecules binding Notch2 protein – biochemical, small-molecule microarray, 635 nm fluorescence, stem cell growth factors, primary screen (AID 1073); details: higher = more signal
[6] = molecular target: Pro-neuregulin-1, membrane-bound isoform (Homo sapiens) (UniProt Q02297); assay: small molecules binding neuregulin-1 protein – biochemical, small-molecule microarray, fluorescence 635/667, psychiatric disease protein project, primary screen (AID 1075); details: NRG1 binding, 635 nm fluorescence, higher = more signal;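 further: score combines 667 nm spot fluorescence with signal to noise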
[7] = tested on: Neuregulin-1 EGF-like domain; assay: small molecules binding NRG1 EGF domain – biochemical, small-molecule microarray, 635 nm fluorescence, primary screen (AID 1081); details: higher = more signal;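 further: binding of the protein to compounds printed on small-molecule microarray slides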
[8] = FRG1 expression reporter modulators in myotubes – cell-based, C2C12 myotubes, firefly/Renilla luciferase, luminescence, FRG1 inhibition for FSHD, primary screen (AID 1084); details: FRG1 promoter luciferase, higher = more signal, called active from +8 up or from −8 down
[9] = small molecules captured by biotinylated probe aFST – biochemical, small-molecule microarray, fluorescence 635/667, stem cell growth factor project, primary screen (AID 1086); details: higher = more signal;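 further: score merges 667 nm fluorescence with signal-to-noise of each printed compound spot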
[10] = binders of probe aHhip on microarray, primary screen, stem cell growth factor project, biochemical, small-molecule microarray, fluorescence 635/667 (AID 1087); details: higher = more signal;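 further: score merges spot fluorescence at 667nm with spot signal to noise ratio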
[11] = tested on: PRMT1 (protein arginine N-methyltransferase 1); assay: small molecules binding arginine methyltransferase PRMT1 – biochemical, small-molecule microarray, 635 nm fluorescence, primary screen (AID 1088); details: higher = more signal;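 further: binding of Prmt1 protein to compounds spotted on small-molecule microarray slides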
[12] = growth effects on S. cerevisiae YJM789 – YJM789 clinical isolate, OD600, 24 h, basal, primary screen (AID 1089); details: higher = more signal, called active from +8 up or from −8 down;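 further: growth of clinical yeast isolate S. cerevisiae YJM 789 seeded 1000 cells per well; test concentration not given here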
[13] = S. pombe growth modifiers, basal conditions – strain 972, OD600, 24 h, no modulator, primary screen (AID 1090);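 further: basal condition with compound alone and no growth modifier present; test concentration not given here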; details: S. pombe 972 growth, higher = more signal, called active from +8 up or from −8 down
[14] = budding yeast growth modifiers under rapamycin – strain BY4716, OD600, 96 h, primary screen (AID 1091); further: test concentration not given here; details: S. cerevisiae BY4716 + rapamycin, higher = more signal, called active from +8 up or from −8 down
[15] = molecular target: Torsin-1A-interacting protein 2 (Homo sapiens) (UniProt Q8NFQ8); assay: small molecules binding lysate-expressed LULL1 – cell lysate, human LULL1 lysate, 635/667 nm fluorescence, primary screen (AID 1092); details: small-molecule microarray, hLULL1 lysate binding, 635 nm fluorescence; higher = more signal;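 further: probe is lysate of COS7 cells overexpressing human LULL1; score merges per-feature 667 nm fluorescence with signal-to-noise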
[16] = optical density change of DRC41 E. coli – strain DRC41, OD650, 24 h, E. coli filamentation project, primary screen (AID 1093);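 further: MC1000 strain lacking acrAB efflux and sulA so SOS filamentation is blocked; test concentration not given here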; details: E. coli DRC41 growth, higher = more signal, called active from +8 up or from −8 down
[17] = probe aLefty2 binding to arrayed compounds – biochemical, biotinylated probe, 635/667 nm fluorescence, primary screen (AID 1094); details: small-molecule microarray, higher = more signal;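 further: score merges spot fluorescence near 667 nm with spot signal-to-noise ratio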
[18] = tested on: Noggin (protein binding on small-molecule microarray); assay: small molecules binding Noggin protein – biochemical, 635/667 nm fluorescence, primary screen (AID 1095); details: 635 nm fluorescence, higher = more signal;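 further: score merges 667 nm feature fluorescence with signal to noise over triplicate slides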
[19] = molecular target: Neurogenic locus notch homolog protein 3 (Homo sapiens) (UniProt Q9UM47); assay: small molecules binding NOTCH3 protein – biochemical, 635/667 nm fluorescence, primary screen (AID 1096); details: small-molecule microarray, 635 nm fluorescence, higher = more signal
[20] = probe aEGFR binding to arrayed compounds – biochemical, biotinylated probe, 635/667 nm fluorescence, primary screen (AID 1097); details: small-molecule microarray, higher = more signal;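 further: probe is a biotinylated anti-EGFR antibody binding compounds printed on slides; score combines fluorescence near 667 nm and signal to noise of each spot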

Sequence of Neurogenic locus notch homolog protein 2 (Homo sapiens) (Q04721 whole entry, looked up, canonical isoform): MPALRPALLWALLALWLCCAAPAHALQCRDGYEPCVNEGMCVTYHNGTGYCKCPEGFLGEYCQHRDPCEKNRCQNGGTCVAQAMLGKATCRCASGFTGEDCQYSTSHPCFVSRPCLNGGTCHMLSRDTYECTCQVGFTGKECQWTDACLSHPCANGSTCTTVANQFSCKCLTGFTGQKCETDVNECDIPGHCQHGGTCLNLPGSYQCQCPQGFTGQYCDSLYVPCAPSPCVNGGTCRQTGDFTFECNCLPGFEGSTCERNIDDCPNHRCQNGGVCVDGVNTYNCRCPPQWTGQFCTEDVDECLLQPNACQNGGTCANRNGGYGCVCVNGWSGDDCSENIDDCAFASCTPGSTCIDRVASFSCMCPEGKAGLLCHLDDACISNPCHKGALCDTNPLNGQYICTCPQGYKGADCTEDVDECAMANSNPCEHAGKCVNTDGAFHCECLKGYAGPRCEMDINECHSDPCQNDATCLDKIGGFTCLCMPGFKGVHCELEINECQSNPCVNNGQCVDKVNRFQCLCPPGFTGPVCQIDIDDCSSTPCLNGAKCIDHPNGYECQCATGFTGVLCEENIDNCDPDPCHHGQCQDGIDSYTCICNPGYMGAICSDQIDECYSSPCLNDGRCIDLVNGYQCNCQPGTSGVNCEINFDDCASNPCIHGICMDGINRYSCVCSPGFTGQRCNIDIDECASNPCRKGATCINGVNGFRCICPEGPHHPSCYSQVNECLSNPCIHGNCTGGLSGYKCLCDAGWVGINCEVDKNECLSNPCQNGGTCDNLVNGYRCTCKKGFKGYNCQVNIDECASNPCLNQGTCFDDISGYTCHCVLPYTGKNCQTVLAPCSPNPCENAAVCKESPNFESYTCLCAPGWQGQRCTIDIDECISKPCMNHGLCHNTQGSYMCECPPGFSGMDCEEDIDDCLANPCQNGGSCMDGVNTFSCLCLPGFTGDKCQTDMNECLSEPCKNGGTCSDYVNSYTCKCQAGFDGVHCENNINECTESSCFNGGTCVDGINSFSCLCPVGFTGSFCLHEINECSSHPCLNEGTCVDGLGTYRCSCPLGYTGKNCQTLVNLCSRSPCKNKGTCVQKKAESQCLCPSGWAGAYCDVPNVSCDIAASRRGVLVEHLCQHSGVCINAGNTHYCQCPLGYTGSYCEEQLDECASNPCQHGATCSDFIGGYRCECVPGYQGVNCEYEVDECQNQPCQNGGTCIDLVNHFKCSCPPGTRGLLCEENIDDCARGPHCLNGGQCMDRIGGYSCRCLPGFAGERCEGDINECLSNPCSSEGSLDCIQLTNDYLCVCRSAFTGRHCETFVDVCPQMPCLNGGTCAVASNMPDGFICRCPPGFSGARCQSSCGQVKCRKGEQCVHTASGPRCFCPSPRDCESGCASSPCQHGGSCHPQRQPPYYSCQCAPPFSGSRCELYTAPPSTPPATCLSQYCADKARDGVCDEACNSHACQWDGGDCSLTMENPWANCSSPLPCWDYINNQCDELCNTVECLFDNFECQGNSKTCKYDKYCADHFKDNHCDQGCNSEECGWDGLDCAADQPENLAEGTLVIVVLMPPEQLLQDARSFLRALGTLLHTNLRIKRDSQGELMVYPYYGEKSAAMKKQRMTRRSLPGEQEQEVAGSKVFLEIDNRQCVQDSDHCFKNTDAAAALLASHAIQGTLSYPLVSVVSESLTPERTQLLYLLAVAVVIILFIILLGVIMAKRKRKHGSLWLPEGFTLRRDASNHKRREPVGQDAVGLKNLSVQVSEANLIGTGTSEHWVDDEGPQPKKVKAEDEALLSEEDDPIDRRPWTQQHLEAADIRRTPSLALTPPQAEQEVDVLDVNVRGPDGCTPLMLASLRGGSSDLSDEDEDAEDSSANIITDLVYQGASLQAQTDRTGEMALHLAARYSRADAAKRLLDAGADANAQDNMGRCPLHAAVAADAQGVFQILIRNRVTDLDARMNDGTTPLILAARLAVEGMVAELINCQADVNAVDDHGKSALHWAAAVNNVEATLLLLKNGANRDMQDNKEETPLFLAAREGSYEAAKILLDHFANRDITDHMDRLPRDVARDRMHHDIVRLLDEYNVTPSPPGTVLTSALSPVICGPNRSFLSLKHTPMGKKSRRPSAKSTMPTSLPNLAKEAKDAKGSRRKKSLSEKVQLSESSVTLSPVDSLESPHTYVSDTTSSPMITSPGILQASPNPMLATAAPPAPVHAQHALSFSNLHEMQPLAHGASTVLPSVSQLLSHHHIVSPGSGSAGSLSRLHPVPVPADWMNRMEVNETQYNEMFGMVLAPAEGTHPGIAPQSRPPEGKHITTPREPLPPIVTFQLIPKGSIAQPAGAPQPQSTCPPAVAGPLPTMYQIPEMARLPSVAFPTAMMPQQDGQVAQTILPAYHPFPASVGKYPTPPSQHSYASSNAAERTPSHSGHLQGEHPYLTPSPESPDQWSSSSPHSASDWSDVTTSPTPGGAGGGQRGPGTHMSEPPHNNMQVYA
Sequence of Neurogenic locus notch homolog protein 3 (Homo sapiens) (Q9UM47 whole entry, looked up): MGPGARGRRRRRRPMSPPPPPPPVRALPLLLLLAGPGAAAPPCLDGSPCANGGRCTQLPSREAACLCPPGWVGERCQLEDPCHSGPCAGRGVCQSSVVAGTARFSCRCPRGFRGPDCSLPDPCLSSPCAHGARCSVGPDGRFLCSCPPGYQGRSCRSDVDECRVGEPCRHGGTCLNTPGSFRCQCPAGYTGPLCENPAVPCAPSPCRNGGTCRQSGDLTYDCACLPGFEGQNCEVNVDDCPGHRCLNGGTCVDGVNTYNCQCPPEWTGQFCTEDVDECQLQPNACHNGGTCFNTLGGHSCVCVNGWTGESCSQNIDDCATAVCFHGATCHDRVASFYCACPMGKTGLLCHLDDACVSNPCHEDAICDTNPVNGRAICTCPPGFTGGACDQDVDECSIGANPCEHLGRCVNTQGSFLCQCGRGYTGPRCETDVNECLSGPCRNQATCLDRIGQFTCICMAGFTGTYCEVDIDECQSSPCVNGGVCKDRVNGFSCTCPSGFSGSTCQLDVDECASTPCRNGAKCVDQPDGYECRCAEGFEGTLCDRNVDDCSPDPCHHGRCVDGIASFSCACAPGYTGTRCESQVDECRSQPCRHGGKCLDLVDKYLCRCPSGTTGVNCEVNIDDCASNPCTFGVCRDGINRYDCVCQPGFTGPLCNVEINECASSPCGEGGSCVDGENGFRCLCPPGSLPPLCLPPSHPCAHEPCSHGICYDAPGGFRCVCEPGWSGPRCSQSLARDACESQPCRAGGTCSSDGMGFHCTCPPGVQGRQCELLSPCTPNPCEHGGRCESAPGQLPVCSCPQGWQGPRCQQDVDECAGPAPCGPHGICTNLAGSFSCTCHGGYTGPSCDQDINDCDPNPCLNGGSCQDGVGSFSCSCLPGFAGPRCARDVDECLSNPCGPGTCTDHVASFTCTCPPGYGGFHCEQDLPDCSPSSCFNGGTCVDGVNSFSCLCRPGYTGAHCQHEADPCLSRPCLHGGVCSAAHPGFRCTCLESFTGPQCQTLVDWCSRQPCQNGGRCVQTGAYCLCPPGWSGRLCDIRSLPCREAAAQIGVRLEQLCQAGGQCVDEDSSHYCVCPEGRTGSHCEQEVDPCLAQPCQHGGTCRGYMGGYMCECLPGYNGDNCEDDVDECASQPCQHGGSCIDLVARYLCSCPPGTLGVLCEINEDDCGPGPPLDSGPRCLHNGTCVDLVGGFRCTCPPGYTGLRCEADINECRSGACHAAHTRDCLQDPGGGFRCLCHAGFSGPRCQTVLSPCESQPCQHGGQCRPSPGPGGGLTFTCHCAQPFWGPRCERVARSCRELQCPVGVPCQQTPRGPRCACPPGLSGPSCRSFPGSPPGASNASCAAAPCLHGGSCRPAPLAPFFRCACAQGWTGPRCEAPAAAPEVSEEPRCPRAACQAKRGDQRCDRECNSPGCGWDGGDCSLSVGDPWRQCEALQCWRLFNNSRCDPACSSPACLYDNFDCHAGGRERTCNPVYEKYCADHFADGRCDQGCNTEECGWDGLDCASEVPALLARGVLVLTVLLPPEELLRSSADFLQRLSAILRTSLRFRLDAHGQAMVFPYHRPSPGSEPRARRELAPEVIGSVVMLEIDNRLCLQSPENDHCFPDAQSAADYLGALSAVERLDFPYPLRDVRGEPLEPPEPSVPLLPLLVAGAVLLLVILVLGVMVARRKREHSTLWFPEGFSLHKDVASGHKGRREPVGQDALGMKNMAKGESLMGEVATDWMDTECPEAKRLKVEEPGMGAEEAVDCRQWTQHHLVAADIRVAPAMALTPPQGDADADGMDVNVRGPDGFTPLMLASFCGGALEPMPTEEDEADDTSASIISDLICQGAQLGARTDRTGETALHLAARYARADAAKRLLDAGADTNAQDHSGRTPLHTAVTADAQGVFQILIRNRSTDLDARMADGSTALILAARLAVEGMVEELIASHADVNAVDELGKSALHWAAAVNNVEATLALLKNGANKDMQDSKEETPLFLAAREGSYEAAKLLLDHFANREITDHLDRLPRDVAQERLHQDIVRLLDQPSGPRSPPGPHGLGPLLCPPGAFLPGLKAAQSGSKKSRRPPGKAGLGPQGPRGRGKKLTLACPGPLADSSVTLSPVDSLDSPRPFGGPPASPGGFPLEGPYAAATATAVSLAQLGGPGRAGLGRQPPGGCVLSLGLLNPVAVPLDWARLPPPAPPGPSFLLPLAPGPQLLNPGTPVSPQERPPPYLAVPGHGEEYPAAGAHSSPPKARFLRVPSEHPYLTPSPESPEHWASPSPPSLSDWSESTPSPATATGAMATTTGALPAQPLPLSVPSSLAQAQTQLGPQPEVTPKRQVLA

With `O=C1C2C=CC(C(O)C(c3ccccc3)c3ccccc3)N(n3cnnc3)C2C(=O)N1Cc1ccccc1` (stereo not given) the composite z-score [1] was -0.148, the composite z-score [2] was 0.488 and the composite z-score [3] was 0.129. The composite z-score [4] was 0.784, the composite z-score [5] was 0.492 and the composite z-score [6] was 0.429. For the same molecule, the composite z-score [7] was 1.19, the z-score [8] was 0.266 (inactive) and the composite z-score [9] was 0.578. For the same molecule, the composite z-score [10] was 0.446, the composite z-score [11] was 1.44 and the z-score [12] was -0.743 (inactive). The z-score [13] was -0.615 (inactive), the z-score [14] was -0.771 (inactive) and the composite z-score [15] was 3.25. For the same molecule, the z-score [16] was -1.21 (inactive), the composite z-score [17] was -0.109 and the composite z-score [18] was 0.531. The composite z-score [19] was 1.1 and the composite z-score [20] was -0.167.
Molecule `CN1C(=O)C2C=CC(C(O)c3cccs3)N(Nc3ccccc3)C2C1=O` (stereo not given) has a composite z-score [1] of 0.0812, a composite z-score [2] of 0.552 and a composite z-score [3] of -0.0628. For the same molecule, the composite z-score [4] was 0.415, the composite z-score [5] was 0.94 and the composite z-score [6] was 1.22. The composite z-score [7] was 1.4, the z-score [8] was -0.263 (inactive) and the composite z-score [9] was 0.388. For the same molecule, the composite z-score [10] was 0.261, the composite z-score [11] was 0.881 and the z-score [12] was 0.442 (inactive). For the same molecule, the z-score [13] was 0.917 (inactive), the z-score [14] was 0.662 (inactive) and the composite z-score [15] was 3.24. For the same molecule, the z-score [16] was -1.32 (inactive), the composite z-score [17] was 0.139 and the composite z-score [18] was 0.395. It also gave a composite z-score [19] of 0.826 and a composite z-score [20] of -0.0111.
Work on `CC(C)(C)OC(=O)CC[C@]1(C(=O)O)N=C(c2ccc(OCCCO)cc2)O[C@H]1c1ccccc1N=[N+]=[N-]` yielded a composite z-score [1] of 1.1, a composite z-score [2] of 0.236 and a composite z-score [3] of 0.441. The composite z-score [4] was 0.448, the composite z-score [5] was 0.984 and the composite z-score [6] was 1.35. The composite z-score [7] was 1.14, the z-score [8] was 5.5 (inactive) and the composite z-score [9] was 2.04. For the same molecule, the composite z-score [10] was 1.24, the composite z-score [11] was 0.938 and the z-score [12] was 0.0071 (inactive). For the same molecule, the z-score [13] was 0.179 (inactive), the z-score [14] was -0.668 (inactive) and the composite z-score [15] was 3. For the same molecule, the z-score [16] was -0.0096 (inactive), the composite z-score [17] was 1.1 and the composite z-score [18] was 0.189. The composite z-score [19] was 0.41 and the composite z-score [20] was 0.285.
`CCOC(=O)C1=CCC(c2ccc(C)cc2)N(S(=O)(=O)c2ccc(C)cc2)C1` (stereo not given) gave a composite z-score [1] of 0.464, a composite z-score [2] of -0.0577 and a composite z-score [3] of -0.0499. It also gave a composite z-score [4] of 0.101, a composite z-score [5] of 0.255 and a composite z-score [6] of 0.38. The composite z-score [7] was 0.923, the z-score [8] was -4.43 (inactive) and the composite z-score [9] was 0.261. For the same molecule, the composite z-score [10] was -0.0994, the composite z-score [11] was 0.329 and the z-score [12] was 0.564 (inactive). The z-score [13] was 1.59 (inactive), the z-score [14] was 2.26 (inactive) and the composite z-score [15] was 1.69. For the same molecule, the z-score [16] was -0.422 (inactive), the composite z-score [17] was 0.0283 and the composite z-score [18] was -0.0866. For the same molecule, the composite z-score [19] was 0.234 and the composite z-score [20] was -0.121.
Molecule `CCCCCN1CC=CC23O[C@@H]4/C=C\CCCOC(=O)C4[C@H]2C(=O)N(CCCO)[C@@H]3C1=O` (stereo not given in full) has a composite z-score [1] of -0.181, a composite z-score [2] of 1.14 and a composite z-score [3] of -0.156. The composite z-score [4] was 0.116, the composite z-score [5] was -0.573 and the composite z-score [6] was 0.753. The composite z-score [7] was 1.47, the z-score [8] was -0.16 (inactive) and the composite z-score [9] was -0.533. The composite z-score [10] was -0.11, the composite z-score [11] was 0.83 and the z-score [12] was -1.03 (inactive). For the same molecule, the z-score [13] was -0.81 (inactive), the z-score [14] was -1.67 (inactive) and the composite z-score [15] was 3.58. The z-score [16] was 2.35 (inactive), the composite z-score [17] was -0.135 and the composite z-score [18] was -0.103. It also gave a composite z-score [19] of 0.165 and a composite z-score [20] of -0.186.
Molecule `COc1ccc([Si](C)(C)[C@H]2[C@H](CCn3cc([C@H](O)c4ccccc4)nn3)O[C@@]3(C(=O)N(Cc4cccc(N5CCOC5=O)c4)c4ccccc43)[C@@H]2C)cc1` has a composite z-score [1] of -0.218, a composite z-score [2] of 0.071 and a composite z-score [3] of -0.003. It also gave a composite z-score [4] of 0.29, a composite z-score [5] of 0.401 and a composite z-score [6] of 0.209. For the same molecule, the composite z-score [7] was 1.04, the z-score [8] was -0.955 (inactive) and the composite z-score [9] was -0.0127. For the same molecule, the composite z-score [10] was 0.155, the composite z-score [11] was 0.961 and the z-score [12] was -0.0578 (inactive). The z-score [13] was 0.947 (inactive), the z-score [14] was 1.95 (inactive) and the composite z-score [15] was 0.872. For the same molecule, the z-score [16] was -0.565 (inactive), the composite z-score [17] was 0.0342 and the composite z-score [18] was 0.827. For the same molecule, the composite z-score [19] was 1.04 and the composite z-score [20] was 0.117.
`O=C(NCc1ccccc1)[C@@]1(CCS(=O)(=O)c2ccccc2)N=C(c2ccc(OCCCO)cc2)O[C@H]1c1ccccc1` showed a composite z-score [1] of -0.0744, a composite z-score [2] of 0.345 and a composite z-score [3] of 0.115. It also gave a composite z-score [4] of 0.488, a composite z-score [5] of 1.56 and a composite z-score [6] of 1.82. For the same molecule, the composite z-score [7] was 1.19, the z-score [8] was -2.73 (inactive) and the composite z-score [9] was 1.6. The composite z-score [10] was 0.0274, the composite z-score [11] was 1.56 and the z-score [12] was 1.72 (inactive). For the same molecule, the z-score [13] was -0.129 (inactive), the z-score [14] was 34.4 (active) and the composite z-score [15] was 3.56. For the same molecule, the z-score [16] was 0.988 (inactive), the composite z-score [17] was 0.215 and the composite z-score [18] was 0.878. The composite z-score [19] was 1.06 and the composite z-score [20] was 0.116.
Work on `CC(=O)n1cc(C(O)C2C=CC3C(=O)N(C)C(=O)C3N2Nc2ccccc2)c2ccccc21` (stereo not given) yielded a composite z-score [1] of 0.508, a composite z-score [2] of 0.287 and a composite z-score [3] of 0.0672. The composite z-score [4] was 0.974, the composite z-score [5] was 1.58 and the composite z-score [6] was 1.78. For the same molecule, the composite z-score [7] was 1.27, the z-score [8] was 0.376 (inactive) and the composite z-score [9] was 0.951. The composite z-score [10] was -0.0196, the composite z-score [11] was 1.05 and the z-score [12] was -0.0186 (inactive). For the same molecule, the z-score [13] was 1.4 (inactive), the z-score [14] was 1.05 (inactive) and the composite z-score [15] was 3.18. The z-score [16] was -0.77 (inactive), the composite z-score [17] was 0.347 and the composite z-score [18] was 0.606. For the same molecule, the composite z-score [19] was 1.12 and the composite z-score [20] was -0.0644.
With `CCCC[C@H]1OB(O)C[C@H]2C1=C(COc1ccccc1)C[C@H]1C(=O)N(C)C(=O)[C@H]12` the composite z-score [1] was -0.32, the composite z-score [2] was -0.353 and the composite z-score [3] was -0.085. The composite z-score [4] was 0.121, the composite z-score [5] was 0.85 and the composite z-score [6] was 0.0746. The composite z-score [7] was 0.462, the z-score [8] was -0.153 (inactive) and the composite z-score [9] was 1.2. The composite z-score [10] was -0.0754, the composite z-score [11] was -0.0361 and the z-score [12] was -0.454 (inactive). The z-score [13] was -1.03 (inactive), the z-score [14] was -0.861 (inactive) and the composite z-score [15] was 0.265. For the same molecule, the z-score [16] was -0.632 (inactive), the composite z-score [17] was 0.0784 and the composite z-score [18] was 0.231. For the same molecule, the composite z-score [19] was 0.187 and the composite z-score [20] was -0.0714.
